# Laboratory results from PubChem BioAssay AID602162 (NMMLSC, 2011).
# The campaign covered roughly 360,000 compounds. About 690 (0.19%) were called active. The sample as a whole holds a higher share of actives than the screen did. Values without a mark were called inactive.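 The calls were made as follows: active = fluorescence ratio to DMSO below 75%, the collection mean minus 3 SD; inconclusive = too few cells collected in the well; inactive = the rest.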
# Molecular target: ATP-binding cassette sub-family B member 6 (Homo sapiens) (UniProt Q9NP58)
# Test: ABCB6 transporter inhibitors, primary screen, K562-ABCB6 cells, flow cytometry, MLPCN library (AID 602162);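 also: signal is porphyrin accumulated inside mitochondria; 100% equals median channel fluorescence of DMSO control wells; lower ratio means ABCB6 inhibition with less porphyrin fluorescence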
# Settings: K562-ABCB6 porphyrin accumulation, 1 h, at 10 µM, active compounds read low
# Chain of ATP-binding cassette sub-family B member 6 (Homo sapiens) (Q9NP58 whole entry, looked up): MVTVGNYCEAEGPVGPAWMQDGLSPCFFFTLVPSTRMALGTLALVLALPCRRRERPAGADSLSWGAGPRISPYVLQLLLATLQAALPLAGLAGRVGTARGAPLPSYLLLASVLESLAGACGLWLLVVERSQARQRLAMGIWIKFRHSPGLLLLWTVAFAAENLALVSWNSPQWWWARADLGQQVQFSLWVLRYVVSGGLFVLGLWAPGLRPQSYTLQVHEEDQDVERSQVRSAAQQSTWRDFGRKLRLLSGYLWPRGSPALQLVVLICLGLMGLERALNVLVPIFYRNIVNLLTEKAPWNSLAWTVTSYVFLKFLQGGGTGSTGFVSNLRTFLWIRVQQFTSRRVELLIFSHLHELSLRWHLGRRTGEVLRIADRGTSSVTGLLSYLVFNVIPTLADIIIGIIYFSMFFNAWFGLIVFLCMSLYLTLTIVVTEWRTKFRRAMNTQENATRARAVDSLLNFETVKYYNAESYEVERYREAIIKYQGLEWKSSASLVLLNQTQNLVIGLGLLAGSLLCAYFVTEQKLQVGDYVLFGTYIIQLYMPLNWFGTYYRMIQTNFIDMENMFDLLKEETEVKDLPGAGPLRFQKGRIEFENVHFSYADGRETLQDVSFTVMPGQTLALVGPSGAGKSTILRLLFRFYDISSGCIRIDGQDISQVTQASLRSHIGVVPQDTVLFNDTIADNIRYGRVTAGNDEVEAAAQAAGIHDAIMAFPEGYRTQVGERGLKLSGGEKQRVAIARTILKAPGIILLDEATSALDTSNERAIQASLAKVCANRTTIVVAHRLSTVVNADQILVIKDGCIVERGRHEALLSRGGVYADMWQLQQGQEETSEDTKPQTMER
row,SMILES,fluorescence ratio to DMSO
1,O=C(Cn1cnc2ccccc2c1=O)NNC(=O)c1ccccc1F,97%
2,C[C@]12CCC(=O)C=C1C=CC1C2CC[C@@]2(C)C1CC[C@@]21CCC(=O)O1 (stereo partly specified),98%
3,COc1ccc(-c2c(NC(=O)c3ccco3)oc3ccc(Cl)cc3c2=O)cc1,97%
4,Cc1ccc2nc3c(cc(C(=O)NCCc4ccccc4)c(=N)n3CC3CCCO3)c(=O)n2c1 (stereo unspecified),66% (active)
5,O=C(CSc1nc2ncccc2[nH]1)Nc1ccc2c(c1)OCCO2,103%
6,COC(=O)Cc1nc2c(N)nc(N)nc2[nH]c1=O,97%
7,COc1ccccc1C(=O)Nn1cnnc1,100%
8,O=C(Nc1cc(=O)[nH]c2ncnn12)c1ccccc1Cl,101%
9,CC1(C(=O)Nc2ccc3c(c2)OCCO3)CCN1C(=O)Cc1cc(F)ccc1F (stereo unspecified),100%
10,CC(C)C(=O)N1CCN(c2nc(-c3ccccc3)c3c(c2C#N)CC(C)(C)OC3)CC1,111%
11,CCn1ccnc1CNC(=O)CC1C(=O)NCCN1Cc1ccc(F)cc1Cl (stereo unspecified),92%
12,CCc1ccccc1OCC(=O)Nc1ccc(C)c(S(=O)(=O)N2CCCCCC2)c1,90%
13,Cc1ccc(SCCC(=O)NCc2ccccn2)cc1,98%
14,O=C(COc1ccccc1)Nc1cc2c3c(c1)CC(=O)N3CCC2,102%
15,COc1ccc(CC(=O)NCc2nnc(SCC(=O)Nc3ncc(C)s3)n2C)cc1,103%
16,CCCCc1nc2ccc(F)cc2cc1C,95%
17,Cn1ccnc1SCC(=O)Nc1ccc2c(c1)OCCO2,101%
18,NC(=O)c1ncc(C(F)(F)F)cc1Oc1ccc(F)cc1,91%
19,Cc1cccc(C(=O)Nc2ccc(Oc3cnccn3)cc2)c1,98%
20,CCC(=O)Nc1cccc(NC(=O)CSc2nnc(-c3ccc(NS(C)(=O)=O)cc3)n2C)c1,103%
21,CC(C)C[C@H](NC(=O)[C@@H]1O[C@H]1C(=O)O)C(=O)NCCCCN=C(N)N,94%
22,COc1c(O)ccc2c1CN1CCc3cc4c(cc3C1C2)OCO4 (stereo unspecified),102%
23,Cc1cccc(CS(=O)(=O)c2ncc(Cl)c(C(=O)Nc3ccc(F)cc3)n2)c1,44% (active)
24,O=C(CSc1nnc(SCc2ccc(Cl)cc2)s1)N/N=C/c1ccccc1Cl,115%
25,COc1ccccc1C(=O)C(O)c1ccccc1OC (stereo unspecified),73% (active)
26,COc1cc([N+](=O)[O-])ccc1NC(=S)N1CCN(c2ccccn2)CC1,98%
